# Columns and labels:
# Experiment in all cases: yeast three-hybrid, YBZ-1, SC-Leu-His + 0.5 mM 3-AT, 4 days
# Settings in all cases: tags: N-Gal4 AD-HA kept; label: inside an RPR1-promoter hybrid RNA with tandem MS2 sites; ssRNA
# [1] = biological target: PUM1 PUF domain R1-RKL (Homo sapiens, UniProt Q14671 828-1176, S863R;R864K;Q867L)
# Summary of the method: (§1)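 Each repeat of the Pumilio-1 PUF domain was randomized at its three base-contacting residues, and these libraries were co-expressed from a centromeric plasmid with matching RNA elements in strain YBZ-1. After four days on SC-Leu (input) or SC-Leu-His + 0.5 mM 3-AT (selection), the repeat regions were PCR-amplified and Illumina-sequenced. The interaction score compares variant frequency between input and selection as a log change, computed in log2 with a pseudocount of 1 for absent variants.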
# [2] = biological target: PUM1 PUF domain R1-KWS (Homo sapiens, UniProt Q14671 828-1176, S863K;R864W;Q867S)
# Summary of the method: as §1
# [3] = biological target: PUM1 PUF domain R1-KTQ (Homo sapiens, UniProt Q14671 828-1176, S863K;R864T)
# Summary of the method: as §1
# [4] = biological target: PUM1 PUF domain R5-LYR (Homo sapiens, UniProt Q14671 828-1176, C1007L;R1008Y;Q1011R)
# Summary of the method: as §1
# [5] = biological target: PUM1 PUF domain R5-DFS (Homo sapiens, UniProt Q14671 828-1176, C1007D;R1008F;Q1011S)
# Summary of the method: as §1
# [6] = biological target: PUM1 PUF domain R1-KAN (Homo sapiens, UniProt Q14671 828-1176, S863K;R864A;Q867N)
# Summary of the method: as §1
# [7] = biological target: PUM1 PUF domain R2-SIP (Homo sapiens, UniProt Q14671 828-1176, N899S;Y900I;Q903P)
# Summary of the method: as §1
# [8] = biological target: PUM1 PUF domain R2-RRA (Homo sapiens, UniProt Q14671 828-1176, N899R;Y900R;Q903A)
# Summary of the method: as §1
# [9] = biological target: PUM1 PUF domain R5-SVV (Homo sapiens, UniProt Q14671 828-1176, C1007S;R1008V;Q1011V)
# Summary of the method: as §1
# [10] = biological target: PUM1 PUF domain R4-PWQ (Homo sapiens, UniProt Q14671 828-1176, N971P;H972W)
# Summary of the method: as §1
# [11] = biological target: PUM1 PUF domain R4-FNG (Homo sapiens, UniProt Q14671 828-1176, N971F;H972N;Q975G)
# Summary of the method: as §1
# [12] = biological target: PUM1 PUF domain R4-RHI (Homo sapiens, UniProt Q14671 828-1176, N971R;Q975I)
# Summary of the method: as §1
# [13] = biological target: T1, PUM1 PUF domain R6-WHR (Homo sapiens, UniProt Q14671 828-1176, N1043W;Y1044H;Q1047R)
# T1 sequence: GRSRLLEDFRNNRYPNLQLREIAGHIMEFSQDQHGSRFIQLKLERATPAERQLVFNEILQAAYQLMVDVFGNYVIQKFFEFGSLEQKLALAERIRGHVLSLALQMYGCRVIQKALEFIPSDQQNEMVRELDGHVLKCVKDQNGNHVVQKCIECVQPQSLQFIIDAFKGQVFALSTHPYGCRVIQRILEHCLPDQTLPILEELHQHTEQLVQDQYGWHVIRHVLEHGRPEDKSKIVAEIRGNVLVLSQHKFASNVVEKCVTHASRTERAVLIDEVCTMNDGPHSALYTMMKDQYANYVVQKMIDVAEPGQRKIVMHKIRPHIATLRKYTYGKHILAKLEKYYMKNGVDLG
# Summary of the method: as §1
# [14] = biological target: PUM1 PUF domain R3-CRI (Homo sapiens, UniProt Q14671 828-1176, Q939I)
# Summary of the method: as §1
# [15] = biological target: PUM1 PUF domain R3-TRT (Homo sapiens, UniProt Q14671 828-1176, C935T;Q939T)
# Summary of the method: as §1
# [16] = biological target: PUM1 PUF domain R4-DWT (Homo sapiens, UniProt Q14671 828-1176, N971D;H972W;Q975T)
# Summary of the method: as §1
# [17] = biological target: PUM1 PUF domain R3-LFE (Homo sapiens, UniProt Q14671 828-1176, C935L;R936F;Q939E)
# Summary of the method: as §1
# [18] = biological target: PUM1 PUF domain R3-API (Homo sapiens, UniProt Q14671 828-1176, C935A;R936P;Q939I)
# Summary of the method: as §1
# [19] = biological target: PUM1 PUF domain R3-RQS (Homo sapiens, UniProt Q14671 828-1176, C935R;R936Q;Q939S)
# Summary of the method: as §1
# [20] = biological target: PUM1 PUF domain R3-YRW (Homo sapiens, UniProt Q14671 828-1176, C935Y;Q939W)
# Summary of the method: as §1
sequence,measurement,setting,value
GGCUAGAACUAGUGGAUCCCCCGGCGCCCGGCGGCUCGAGCCCGGGUAAGUGUAAAUUGUCUGCAUGCCGCCGGGCGCCAUGCCUGCAGGUCGACUCUAGAAAACAUG,binding signal,[1],2.52 log2 enrichment (interaction score)
same,binding signal,[2],3.62 log2 enrichment (interaction score)
same,binding signal,[3],5.82 log2 enrichment (interaction score)
GGCUAGAACUAGUGGAUCCCCCGGCGCCCGGCGGCUCGAGCCCGGGUAAGUGUUAAUAGUCUGCAUGCCGCCGGGCGCCAUGCCUGCAGGUCGACUCUAGAAAACAUG,binding signal,[4],3.43 log2 enrichment (interaction score)
same,binding signal,[5],5.63 log2 enrichment (interaction score)
GGCUAGAACUAGUGGAUCCCCCGGCGCCCGGCGGCUCGAGCCCGGGUAAGUGUCAAUAGUCUGCAUGCCGCCGGGCGCCAUGCCUGCAGGUCGACUCUAGAAAACAUG,binding signal,[4],3.17 log2 enrichment (interaction score)
GGCUAGAACUAGUGGAUCCCCCGGCGCCCGGCGGCUCGAGCCCGGGUAAGUGUAAAUGGUCUGCAUGCCGCCGGGCGCCAUGCCUGCAGGUCGACUCUAGAAAACAUG,binding signal,[6],2.46 log2 enrichment (interaction score)
GGCUAGAACUAGUGGAUCCCCCGGCGCCCGGCGGCUCGAGCCCGGGUAAGUGUAAAGAGUCUGCAUGCCGCCGGGCGCCAUGCCUGCAGGUCGACUCUAGAAAACAUG,binding signal,[7],3.71 log2 enrichment (interaction score)
same,binding signal,[8],2.69 log2 enrichment (interaction score)
GGCUAGAACUAGUGGAUCCCCCGGCGCCCGGCGGCUCGAGCCCGGGUAAGUGUGAAUAGUCUGCAUGCCGCCGGGCGCCAUGCCUGCAGGUCGACUCUAGAAAACAUG,binding signal,[4],0.51 log2 enrichment (interaction score)
same,binding signal,[9],3.44 log2 enrichment (interaction score)
GGCUAGAACUAGUGGAUCCCCCGGCGCCCGGCGGCUCGAGCCCGGGUAAGUGUAUAUAGUCUGCAUGCCGCCGGGCGCCAUGCCUGCAGGUCGACUCUAGAAAACAUG,binding signal,[10],5.05 log2 enrichment (interaction score)
same,binding signal,[11],4.34 log2 enrichment (interaction score)
same,binding signal,[12],3.1 log2 enrichment (interaction score)
GGCUAGAACUAGUGGAUCCCCCGGCGCCCGGCGGCUCGAGCCCGGGUAAGUGUAAAUAGUCUGCAUGCCGCCGGGCGCCAUGCCUGCAGGUCGACUCUAGAAAACAUG,binding signal,[13],3.96 log2 enrichment (interaction score)
same,binding signal,[4],4.43 log2 enrichment (interaction score)
same,binding signal,[9],0.43 log2 enrichment (interaction score)
same,binding signal,[14],3.93 log2 enrichment (interaction score)
same,binding signal,[15],4.01 log2 enrichment (interaction score)
same,binding signal,[16],6.18 log2 enrichment (interaction score)
same,binding signal,[17],3.02 log2 enrichment (interaction score)
same,binding signal,[18],3.13 log2 enrichment (interaction score)
GGCUAGAACUAGUGGAUCCCCCGGCGCCCGGCGGCUCGAGCCCGGGUAAGUGUAAUUAGUCUGCAUGCCGCCGGGCGCCAUGCCUGCAGGUCGACUCUAGAAAACAUG,binding signal,[15],1.8 log2 enrichment (interaction score)
same,binding signal,[17],1.57 log2 enrichment (interaction score)
same,binding signal,[19],4.09 log2 enrichment (interaction score)
GGCUAGAACUAGUGGAUCCCCCGGCGCCCGGCGGCUCGAGCCCGGGUAAGUGUAAGUAGUCUGCAUGCCGCCGGGCGCCAUGCCUGCAGGUCGACUCUAGAAAACAUG,binding signal,[20],4.4 log2 enrichment (interaction score)
GGCUAGAACUAGUGGAUCCCCCGGCGCCCGGCGGCUCGAGCCCGGGUAAGUGUAAAUCGUCUGCAUGCCGCCGGGCGCCAUGCCUGCAGGUCGACUCUAGAAAACAUG,binding signal,[2],3.87 log2 enrichment (interaction score)

# From article PMC8384837, “Expanding the binding specificity for RNA recognition by a PUF domain”
